PubChem BioAssay (NCATS)
Results filed as inconclusive are left out. Calls of active or inactive are those of the source. The call rests on the fitted dose curve; in most records, active means well fitted inhibition curve with a large enough effect; inconclusive means small, poorly fitted or top-dose-only effect; inactive means flat fitted curve, though single readings scatter.

What was measured:
Test in all cases: qHTS profiling for inhibitors of Plasmodium falciparum proliferation (AID 504749); further: nearly all actives have a fitted effect of over 60% in size
Conditions in all cases: P. falciparum in erythrocytes, SYBR Green DNA, 72 h; series mostly up to 28.7 µM
[1] = system: CP247
How it was run: (§1)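 P. falciparum-infected erythrocytes (0.3% parasitemia, 2.5% hematocrit) incubated with compound 72 h at 37 C, 5% CO2. Parasite DNA detected by SYBR Green after lysis, overnight at room temperature; normalised to 0.29 uM artemisinin and DMSO.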

[2] = system: CP250
How it was run: as §1

[3] = system: CP252
How it was run: as §1

[4] = system: CP256
How it was run: as §1

[5] = system: CP260
How it was run: as §1

[6] = system: CP262
How it was run: as §1

[7] = system: CP265
How it was run: as §1

[8] = system: CP266
How it was run: as §1

[9] = system: CP268
How it was run: as §1

[10] = system: CP269
How it was run: as §1

[11] = system: CP286
How it was run: as §1

[12] = system: CP291
How it was run: as §1

[13] = system: CP297
How it was run: as §1

[14] = system: CP305
How it was run: as §1

[15] = system: CP315
How it was run: as §1

[16] = system: CP325
How it was run: as §1

[17] = system: CP329
How it was run: as §1

[18] = system: CP335
How it was run: as §1

[19] = system: DFO2036
How it was run: as §1

[20] = system: DIV14
How it was run: as §1

Measured: Potency

CC(=O)OC[C@H]1O[C@@H](n2ncc(=O)[nH]c2=O)[C@H](OC(C)=O)[C@@H]1OC(C)=O
inactive: all assays above

COc1ccc2c(c1)c1c3n2CCN(C)C3=NCC1
inactive: all assays above

CCCCCCCC/C=C\CCCCCCCCN
inactive: all assays above

CC1=C(C(=O)O)N2C(=O)[C@@H](NC(=O)[C@H](N)c3ccccc3)[C@H]2SC1
inactive: all assays above

Cc1cc(NS(=O)(=O)c2ccc(N)cc2)nc(C)n1
inactive: all assays above

CCc1oc2ccccc2c1C(=O)c1cc(Br)c(O)c(Br)c1
inactive: all assays above

COc1cc(C)nc(-n2nc(C)cc2OC)n1
inactive: all assays above

CCCCc1cc2ccccc2c(OCCN(C)C)n1
inactive: all assays above

CCOc1ccccc1OCCN[C@H](C)Cc1ccc(OC)c(S(N)(=O)=O)c1
inactive: all assays above

O=c1[nH]c(=O)n([C@H]2C[C@H](O)[C@@H](CO)O2)cc1F
inactive: all assays above

O=C(O)P(=O)(O)O
inactive: all assays above

NS(=O)(=O)Cc1noc2ccccc12
inactive: all assays above

NC(=O)c1ccccc1O
inactive: all assays above
